Assay outcomes from PubChem.
PERK inh: blocks human PERK kinase | Q9NZJ5 | CHO PERK-DD fusion, SEAP luminescence translation reporter | inhibition, % at 5.6 µM | actives 0.17% (n = 220,000) | AID 1416;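 active = inhibition above the mean inhibition of all tested compounds plus 3 SD, set separately per screening campaign, cut at about 2.9% in these data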;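 also: PERK kinase domain activated by AP20187 dimerizer at 100 nM; 0% = DMSO with dimerizer and 100% = rapamycin at 8.4 µM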
eIF4E 4G PPI: inhibitors of eIF4E and eIF4G interaction in translation initiation; TR-FRET eIF4E-eIF4GI(517-606) binding, 2 h; inhibition, % at 21.7 µM; actives 0.37% (n = 220,000); AID 782;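 active = inhibition above about 30%, limit read from the data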;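 also: 0% = full FRET control wells and 100% = background wells lacking eIF4GI fragment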
EP2 mod: modulators of human EP2 prostaglandin E2 receptor | actives 0.83% (n = 260,000) | EP2-expressing cells, cAMP HTRF FRET, PGE2 co-stimulation | induction, % at 25 µM;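 active = compounds whose cAMP rise, as percent of the full-agonist control response, exceeds 60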;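 also: rat C6 glioma line stably carrying human EP2 under a CMV promoter; the protocol text gives 20 µM as final concentration; 100% = response of wells given 1 µM PGE2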
EP2 antag: blocks the human prostaglandin E2 receptor EP2 | actives 0.52% (n = 260,000) | C6 glioma cells expressing human EP2, cAMP TR-FRET; cells stimulated with saturating PGE2 | inhibition, % at 25 µM | P43116;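 active = percent inhibition above 40 after rounding to a whole number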;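 also: rat C6 glioma host cells with rolipram phosphodiesterase inhibitor present; the protocol text gives 20 µM as final concentration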
EP2 cAMP induct: EP2 receptor cAMP induction, counter-screens negative; shares compounds with EP2 mod; C6 glioma EP2 cells, cAMP HTRF induction; plus low (about EC15) PGE2 agonist; calls only at 20 µM (by protocol); actives 47% (n = 1,300); AID 1080;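 active = cAMP induction above 50% in the main assay while under 30% in all four parallel counter assays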;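 also: rat C6 glioma cells stably expressing human EP2 receptor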
* hit, by the source's call; i = inactive; . = no result shown; + = active, no number. Hits are enriched below; roughly 1.8% of the tested compounds scored in any of these assays.

SMILES	PERK inh	eIF4E 4G PPI	EP2 mod	EP2 antag	EP2 cAMP induct
C1=C(c2ccccc2)Nc2ccccc2N=C1c1ccccc1	0	-27	66*	3	+
Cc1ccc(NC(=O)Nc2ccc3c(c2)N(C)C(=O)CS3)cc1C	-2	0	-81	23	.
O=C(O)c1ccc(-c2nc(-c3cccc(C(F)(F)F)c3)cs2)cc1	0	-4	70*	7	+
CCOc1cc(NC(=O)c2ccccc2Cl)c(OCC)cc1NC(=O)c1ccccn1	.	.	-14	9	.
CC1=NOC(=O)/C1=C/c1ccc(O)cc1	1	0	18	8	.
CCNc1nc(NC(C)C)nc(Oc2ccc(OCc3ccccc3)nn2)n1	-2	2	-56	8	.
O=C1S/C(=C\C=C\c2ccco2)C(=O)N1c1ccc(O)cc1	2	-5	35	18	.
COc1ccc2cc3c(N)c(C(=O)Nc4ccccc4OC)sc3nc2c1	.	.	-26	10	.
Cn1c(=O)[nH]c(=O)c2c1nc(CN1CCN(c3cccc(Cl)c3)CC1)n2CCCc1ccccc1	1	2	70*	6	+
CCCSc1nc(N2CCOCC2)c2c(c1C#N)CCCC2	-1	0	66*	15	+
COC(=O)c1sc2nc(N3CCCCC3)c3c(c2c1N)CCCC3	0	-8	74*	17	i
OC1(c2ccc(Br)cc2)CN(c2ccccc2)C2=[N+]1CCS2 (centres undefined)	1	-9	75*	14	+
Cc1cc(C(=O)NCC(c2ccco2)N(C)C)no1 (centres undefined)	0	3	71*	1	i
CCc1ccc2nc(-c3cccc(C)c3)nc(SCC(=O)NCC3CCCO3)c2c1 (centres undefined)	0	-12	86*	11	i
O=c1oc2ccccc2c(O)c1/C=N/c1ncccn1	.	.	.	7	.
CCn1c(SCC(=O)N2CCCC(C)C2)nnc1-c1ccc(S(=O)(=O)N2CCCC2)cc1 (centres undefined)	.	.	4	11	.
CCCC(=O)N(Cc1ccccc1)c1nnc(-c2cc(OC)c(OC)c(OC)c2)s1	.	.	41	13	.
CN(C)c1oc(-c2ccccc2Cl)nc1P(=O)(c1ccccc1)c1ccccc1	-2	12	71*	5	+
CCCCN1C(=O)/C(=C2\SC(N3CCCCC3)=NC2=O)c2ccccc21	0	-1	65*	7	+
Cc1ccc2c(c1)-c1nc3ccccc3cc1C2=NC1CCCCC1	0	3	70*	4	i
S=C(NNc1nc(Nc2ccccc2)nc(N2CCCCC2)n1)NC1CCCCC1	0	-2	43	5	.
COCCCN1C(=O)C(O)=C(C(C)=O)C1c1ccc(OC)c(OC)c1 (centres undefined)	.	.	6	6	.
Cc1cccc(-n2c(CCc3ccccc3)nnc2SCC(=O)c2ccccc2)c1	-1	3	64*	8	i
COc1ccc2nc(C)cc(SCC(NC(C)=O)C(=O)OC(C)C)c2c1 (centres undefined)	0	5	14	13	.
Cn1c(=O)[nH]c(=O)c2c1nc(N1CCCCCC1)n2Cc1cccc2ccccc12	1	8	66*	-4	i
SMILES	PERK inh	eIF4E 4G PPI	EP2 mod	EP2 antag	EP2 cAMP induct
CCC1(C)Cc2ccccc2-c2nc3n(c(=O)c21)CC(C(=O)O)S3 (centres undefined)	0	-2	3	16	.
Clc1ccc(OCc2nn3c(-c4ccco4)nnc3s2)c(Cl)c1	-1	-1	5	6	.
O=C(Cn1nc2c3ccccc3ncn2c1=O)N1CCOCC1	.	.	-2	.	.
COc1ccccc1NC(=O)c1sc(NC(=O)c2ccc(Cl)cc2Cl)c(C#N)c1C	.	.	-44	33	.
CC(/C=C1\SC(=S)N(C(C(=O)O)C(C)C)C1=O)=C\c1ccccc1 (centres undefined)	1	1	61*	10	+
CCOc1ncccc1C(=O)Nc1ncc(C)s1	0	1	5	3	.
O=C(NC(=S)Nc1ccc2cn[nH]c2c1)c1ccccc1	1	1	-49	6	.
O=C1c2cccc3c([N+](=O)[O-])ccc(c23)C(=O)N1CCc1ccccn1	1	7	-24	10	.
CCN(CC)C(=O)CSc1nnc2c(n1)[nH]c1ccc(F)cc12	.	.	-5	7	.
COc1ccc(C(NC(=O)c2cccnc2)c2nccn2C)cc1OC (centres undefined)	.	.	-33	10	.
O=c1[nH]c2ccccc2cc1-c1noc(-c2ccccc2)n1	.	.	33	10	.
c1ccc(-c2nc(N3CCCCC3)nc3ccccc23)cc1	0	-3	56	10	.
COc1ccc(OCC(=O)NC(=S)Nc2ccc3c4c(cccc24)CC3)cc1	1	-2	68*	18	i
C/C(CCc1oc2ccc(Cl)cc2c1-c1ccc(C)o1)=N\O	1	-6	65*	6	+
COC(=O)c1cc2ccsc2n1CC(=O)N(C)c1ccccc1	0	4	-7	19	.
COC(=O)c1ccc(-n2c(C)ccc2-c2ccccc2)cc1	0	0	60	10	.
CC(NC(=O)COc1ccccc1)C1COc2ccccc2O1 (centres undefined)	-1	.	.	11	.
CCCC(=O)N1CCN(c2ccc(NC(=O)c3ccc([N+](=O)[O-])o3)cc2)CC1	0	3	-69	26	.
Cc1ccnc(NS(=O)(=O)c2cccs2)c1	1	2	83*	8	i
CC(C)=CCC/C(C)=C/CC/C(C)=C/CSc1ccccc1C(=O)O	.	.	73*	9	i
Cc1cc(C#N)c(-c2ccccc2)nn1	.	.	-14	10	.
c1ccc(-c2cc(N3CCOCC3)nc(-c3ccccc3)n2)cc1	2	4	40	8	.
Cc1nc2cc(C)c(C)cc2s1	0	2	18	6	.
C[C@]12CCC(=O)C=C1CC[C@@H]1[C@@H]2C(=O)C[C@@]2(C)[C@H]1CC[C@]2(O)C(=O)CO	1	2	2	12	.
CCCC1=C(C(=O)OCC)C(c2cccs2)C(C#N)=C(N)O1 (centres undefined)	1	-2	63*	11	i
CCn1c(-c2ccccc2)c(C(=O)CCl)c2ccccc21	1	-3	78*	12	+
Cc1ccc2nc(N3CCC(C(=O)O)CC3)nc(-c3ccccc3)c2c1	1	11	91*	13	i
CCOP(=O)(OCC)c1nc(-c2ccccc2)oc1NCc1ccccc1	-1	0	81*	4	+
COc1cnc(-c2ccccc2)nc1Sc1ccccc1	1	2	41	3	.
